Results: PubChem BioAssay (Tox21)
Unmarked numbers belong to inactive results. Records with an inconclusive call do not appear. A call without a number means that no potency is given here. Activity calls are given as the source filed them. Unless noted, calls follow the shape of the full dose curve.

Key:
[1] = Nuclear factor erythroid 2-related factor 2/antioxidant responsive element (Nrf2/ARE) small molecule agonists: qHTS cell viability counter screen in human keratinocytes (AID 1919968; active = well fitted curve in the direction sought with a large enough effect in the repeat runs; an effect the other way counts as inactive or inconclusive; also: nearly all actives have a fitted effect of over 55% in size; also: potency is read from the fitted curve at half-maximal effect)
In short: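 Viability counter-screen: KeratinoSens reporter cells, DMSO-delivered compounds, 23 h at 37 C, CellTiter-Fluor fluorescence.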

[2] = Nuclear factor erythroid 2-related factor 2/antioxidant responsive element (Nrf2/ARE) small molecule agonists: luciferase reporter gene qHTS assay in human keratinocytes (AID 1919969); also: nearly all actives have a fitted effect of over 35% in size; also: potency is read from the fitted curve at half-maximal effect
[3] = target: Gonadotropin-releasing hormone receptor (Homo sapiens) (UniProt P30968); experiment: Human gonadotropin-releasing hormone receptor (GnRHR) small molecule agonists, calcium flux assay in GnRHR-HEK293 cells (AID 1920063); also: nearly all actives have a fitted effect of over 35% in size
In short: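 Tox21-format agonist screen using human GnRHR-expressing HEK293 cells and a fluorescent calcium dye; kinetic 3-min fluorescence reading after compound addition, 15-point concentration series run in triplicate.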

[4] = target: KiSS-1 receptor (Homo sapiens) (UniProt Q969F8); experiment: Human kisspeptin (KISS1R) small molecule agonists, calcium flux assay in KISS1R-HEK293 cells (AID 1920064; active = well fitted curve in the direction sought with a large enough effect in the repeat runs; an effect the other way counts as inactive or inconclusive)
In short: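 Intracellular calcium mobilization in KISS1R-HEK293 cells was recorded by fluorescence (Ex/Em 480/540) for 3 min following compound addition to cells pre-loaded 1 h with calcium dye.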

[5] = G protein-coupled receptor (GPCR) small molecule agonists, calcium flux assay: HEK293 wild type cell line counter screen (AID 1920065)
In short: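 In this agonist-mode screen, ATP is the positive control and DMSO the vehicle. Cells grow 18 h before a 1 h dye incubation at 37 C; signal is taken at Ex/Em 480/540 over 3 min.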

[6] = p53 small molecule agonists, cell-based qHTS assay with human liver microsomes (AID 1963577)
In short: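 Cells carrying a p53-responsive bla reporter were rested 5 h (37 C, 5% CO2) before compound transfer. Human liver microsomes plus NADPH, 0.5 mg/mL final apiece, supplied metabolism during the 16 h 37 C exposure.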

[7] = p53 small molecule agonists, cell-based qHTS assay with rat liver microsomes (AID 1963578)
In short: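 Fluorescence from a beta-lactamase reporter under a p53 response element was measured after cells had been incubated 16 h at 37 C with test compound and rat liver microsomes plus NADPH (0.5 mg/mL final each).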

[8] = p53 small molecule agonists, cell-based qHTS assay with human liver microsomes: qHTS cell viability counter screen (AID 1963579); also: nearly all actives have a fitted effect of over 45% in size
In short: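 Seed p53RE-bla cells at 4,000 per well; incubate 5 h at 37 C; add compound, human liver microsomes and NADPH; incubate 16 h at 37 C; add CellTiter-Glo; after 30 min at room temperature, read luminescence.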

[9] = p53 small molecule agonists, cell-based qHTS assay with rat liver microsomes: qHTS cell viability counter screen (AID 1963580); also: nearly all actives have a fitted effect of over 45% in size
In short: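 p53RE-bla HCT-116 cells were exposed 16 h at 37 C to compounds with rat liver microsomes (0.5 mg/mL) and NADPH (0.5 mg/mL). Viability was measured in the same wells as ATP content by CellTiter-Glo luminescence.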

[10] = cAMP Responsive Elements (CRE) small molecule agonists, cell-based qHTS assay (AID 1963590)
In short: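 FRET-based beta-lactamase readout (LiveBLAzer B/G, 2 h RT) quantified CRE activation in HEK 293T CRE-bla cells after 3 h treatment with DMSO-dissolved compounds.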

[11] = cAMP Responsive Elements (CRE) small molecule antagonists, cell-based qHTS assay (AID 1963591; active = well fitted inhibition curve with a large enough effect in the signal ratio in the repeat runs, not every such curve was filed as active; the % refers to the signal ratio)
In short: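 qHTS in CRE-bla HEK 293T cells: compound in DMSO, then 0.25 uM NKH477 (final), 3 h at 37 °C/5% CO2; beta-lactamase FRET read-out after 2 h substrate incubation.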

[12] = target: D(2) dopamine receptor (Homo sapiens) (UniProt P14416); experiment: Dopamine D2 receptor (DRD2) small molecule agonists, cell-based qHTS assay (AID 1963594); also: nearly all actives have a fitted effect of over 35% in size
In short: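 HEK293 cells stably expressing human DRD2, pre-treated with PDE inhibitor Ro20-1724 (0.1 mM final) and compound 10 min at room temperature, then stimulated with NKH477 (200nM […]) for 30 min. cAMP read by HTRF (665/620 nm).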

[13] = target: D(2) dopamine receptor (Homo sapiens) (UniProt P14416); experiment: Dopamine D2 receptor (DRD2) small molecule antagonists, cell-based qHTS assay (AID 1963595; active = well fitted inhibition curve with a large enough effect in the signal ratio in the repeat runs, with a control signal flat; the % refers to the signal ratio; also: potency is read from the fitted curve at half-maximal effect)
In short: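 Stable D2 receptor HEK293 line, 24 h after seeding. Compound preincubated 10 min, then quinpirole (12 nM) with forskolin analogue NKH477 (200 nM), 30 min, room temperature. Detection by time-resolved FRET of cAMP.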

[14] = target: 5-hydroxytryptamine receptor 2A (Homo sapiens) (UniProt P28223); experiment: 5-hydroxytryptamine receptor 2A (HTR2A) small molecule agonists, cell-based qHTS assay (AID 1963587); also: nearly all actives have a fitted effect of over 30% in size
In short: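 CHO cells stably expressing human HTR2A, plated 18 h, loaded with calcium dye 1 h at 37 C. Agonist mode: compounds added and intracellular calcium fluorescence recorded kinetically for 2 min at 1 sec intervals.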

[15] = target: Muscarinic acetylcholine receptor M1 (Homo sapiens) (UniProt P11229); experiment: Cholinergic receptor muscarinic 1 (CHRM1) small molecule antagonists, cell-based qHTS assay (AID 1963588); also: nearly all actives have a fitted effect of over 40% in size
In short: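 CHRM1-CHO calcium-flux assay, antagonist mode. Cells were seeded 18 h, dye-loaded 1 h at 37 C and given compound for 5 min at RT, then acetylcholine was added at 50nM. FDSS fluorescence was read 3 min; 15 concentrations, three runs.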

[16] = target: Beta-2 adrenergic receptor (Homo sapiens) (UniProt P07550); experiment: Adrenergic beta2 receptor (ADRB2) small molecule antagonists, cell-based qHTS assay (AID 1963592); also: series mostly up to about 92 µM; nearly all actives have a fitted effect of over 50% in size
In short: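 Cells (CHO, stable ADRB2 overexpression) incubated 18-20hr at 37C; compounds added from DMSO; agonist mix (1nM isoproterenol, 100uM IBMX, 25uM Ro-20-1724) added; 0.5hr RT; d2-cAMP and anti-cAMP-cryptate added; 1hr RT; 665/615 nm read.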

[17] = p53 small molecule agonists, cell-based qHTS assay (AID 1963582; active = well fitted activation curve with a large enough effect in the signal ratio in the repeat runs, not every such curve was filed as active; the % refers to the signal ratio)
In short: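 Agonist activity was scored from beta-lactamase FRET fluorescence in p53RE-bla cells treated 16 h at 37 C with compounds in DMSO, substrate incubation being 2 h at room temperature.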

[18] = target: 5-hydroxytryptamine receptor 2A (Homo sapiens) (UniProt P28223); experiment: 5-hydroxytryptamine receptor 2A (HTR2A) small molecule antagonists, cell-based qHTS assay (AID 1963586); also: nearly all actives have a fitted effect of over 45% in size; also: potency is read from the fitted curve at half-maximal effect
In short: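 Antagonist-mode intracellular calcium assay: DOI (4 nM) added after 5 min compound pre-incubation at room temperature to dye-loaded HTR2A-CHO cells. Fluorescence followed for 3 min, sampled every second.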

[19] = target: Muscarinic acetylcholine receptor M1 (Homo sapiens) (UniProt P11229); experiment: Cholinergic receptor muscarinic 1 (CHRM1) small molecule agonists, cell-based qHTS assay (AID 1963589); also: nearly all actives have a fitted effect of over 35% in size
In short: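 Stable CHRM1-CHO cells (human receptor) were incubated 18 h, dye-loaded for 1 h at 37 C and exposed to test compounds for agonist activity, with calcium-dependent fluorescence followed kinetically.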

[20] = target: Beta-2 adrenergic receptor (Homo sapiens) (UniProt P07550); experiment: Adrenergic beta2 receptor (ADRB2) small molecule agonists, cell-based qHTS assay (AID 1963593);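 also: CHO cells stably overexpressing human ADRB2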
In short: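 CHO cells stably over-expressing ADRB2 were plated overnight at 37C, then dosed with compounds plus a stimulation mix containing 100uM IBMX and 25uM Ro-20-1724 for 0.5hr at room temperature. cAMP was measured by HTRF competition, 1hr.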

Sequence of Muscarinic acetylcholine receptor M1 (Homo sapiens) (P11229 whole entry, looked up): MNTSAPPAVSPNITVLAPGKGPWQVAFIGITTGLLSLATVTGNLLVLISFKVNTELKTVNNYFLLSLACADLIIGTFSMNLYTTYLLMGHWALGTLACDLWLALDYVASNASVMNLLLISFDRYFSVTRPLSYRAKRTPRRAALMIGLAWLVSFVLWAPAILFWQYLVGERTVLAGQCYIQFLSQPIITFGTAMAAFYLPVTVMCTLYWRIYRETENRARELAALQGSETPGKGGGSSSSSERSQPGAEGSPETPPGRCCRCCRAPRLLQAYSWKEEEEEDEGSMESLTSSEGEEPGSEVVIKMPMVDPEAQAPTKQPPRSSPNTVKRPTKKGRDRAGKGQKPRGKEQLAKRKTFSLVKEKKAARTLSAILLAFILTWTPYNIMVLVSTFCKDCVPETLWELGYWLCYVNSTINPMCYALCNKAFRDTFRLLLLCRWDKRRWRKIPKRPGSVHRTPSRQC
Sequence of KiSS-1 receptor (Homo sapiens) (Q969F8 whole entry, looked up): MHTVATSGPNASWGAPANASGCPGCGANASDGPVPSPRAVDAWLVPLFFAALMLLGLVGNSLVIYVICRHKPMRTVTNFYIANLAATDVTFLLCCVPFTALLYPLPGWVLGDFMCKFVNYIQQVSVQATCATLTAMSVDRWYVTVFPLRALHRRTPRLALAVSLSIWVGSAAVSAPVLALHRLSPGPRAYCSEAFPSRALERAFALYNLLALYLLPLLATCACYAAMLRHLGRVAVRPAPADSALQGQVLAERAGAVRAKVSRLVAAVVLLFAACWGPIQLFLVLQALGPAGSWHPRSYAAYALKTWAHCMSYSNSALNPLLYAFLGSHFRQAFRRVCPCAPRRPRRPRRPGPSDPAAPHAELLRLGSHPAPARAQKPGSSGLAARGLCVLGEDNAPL
Sequence of 5-hydroxytryptamine receptor 2A (Homo sapiens) (P28223 whole entry, looked up): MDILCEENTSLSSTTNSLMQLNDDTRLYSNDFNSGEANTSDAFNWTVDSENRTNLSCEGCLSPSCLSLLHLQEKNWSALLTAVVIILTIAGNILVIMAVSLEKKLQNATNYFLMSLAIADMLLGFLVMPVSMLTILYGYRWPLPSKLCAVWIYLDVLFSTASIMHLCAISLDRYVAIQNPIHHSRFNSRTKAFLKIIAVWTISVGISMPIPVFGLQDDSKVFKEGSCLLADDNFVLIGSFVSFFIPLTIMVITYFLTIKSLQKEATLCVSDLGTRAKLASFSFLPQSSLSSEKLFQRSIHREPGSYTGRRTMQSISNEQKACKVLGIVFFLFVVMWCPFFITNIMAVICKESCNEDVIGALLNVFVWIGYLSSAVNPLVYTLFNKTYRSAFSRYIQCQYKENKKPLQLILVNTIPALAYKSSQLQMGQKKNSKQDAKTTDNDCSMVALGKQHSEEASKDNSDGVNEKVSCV
Sequence of D(2) dopamine receptor (Homo sapiens) (P14416 whole entry, looked up): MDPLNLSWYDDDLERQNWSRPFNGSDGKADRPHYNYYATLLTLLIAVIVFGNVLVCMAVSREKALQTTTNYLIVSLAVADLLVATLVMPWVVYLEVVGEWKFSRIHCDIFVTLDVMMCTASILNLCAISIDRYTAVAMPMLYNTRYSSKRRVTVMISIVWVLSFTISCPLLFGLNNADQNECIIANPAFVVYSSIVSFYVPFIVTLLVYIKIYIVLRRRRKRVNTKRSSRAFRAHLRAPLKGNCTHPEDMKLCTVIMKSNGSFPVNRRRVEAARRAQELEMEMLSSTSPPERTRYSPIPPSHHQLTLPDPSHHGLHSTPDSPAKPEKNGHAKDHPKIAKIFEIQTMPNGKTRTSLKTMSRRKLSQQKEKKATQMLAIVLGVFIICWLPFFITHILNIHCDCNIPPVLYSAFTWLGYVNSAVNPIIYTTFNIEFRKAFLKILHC
Sequence of Beta-2 adrenergic receptor (Homo sapiens) (P07550 whole entry, looked up): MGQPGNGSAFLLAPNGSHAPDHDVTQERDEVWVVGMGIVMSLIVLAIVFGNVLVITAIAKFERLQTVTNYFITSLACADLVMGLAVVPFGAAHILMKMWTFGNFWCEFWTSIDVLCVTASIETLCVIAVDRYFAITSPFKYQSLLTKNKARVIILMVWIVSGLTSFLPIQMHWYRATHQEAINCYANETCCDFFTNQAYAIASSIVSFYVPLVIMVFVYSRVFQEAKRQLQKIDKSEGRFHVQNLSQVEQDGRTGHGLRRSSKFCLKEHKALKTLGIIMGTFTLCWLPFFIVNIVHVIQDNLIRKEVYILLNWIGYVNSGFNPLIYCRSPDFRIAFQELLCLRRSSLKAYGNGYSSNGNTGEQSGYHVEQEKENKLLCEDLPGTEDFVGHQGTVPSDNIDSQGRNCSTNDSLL
Sequence of Gonadotropin-releasing hormone receptor (Homo sapiens) (P30968 whole entry, looked up): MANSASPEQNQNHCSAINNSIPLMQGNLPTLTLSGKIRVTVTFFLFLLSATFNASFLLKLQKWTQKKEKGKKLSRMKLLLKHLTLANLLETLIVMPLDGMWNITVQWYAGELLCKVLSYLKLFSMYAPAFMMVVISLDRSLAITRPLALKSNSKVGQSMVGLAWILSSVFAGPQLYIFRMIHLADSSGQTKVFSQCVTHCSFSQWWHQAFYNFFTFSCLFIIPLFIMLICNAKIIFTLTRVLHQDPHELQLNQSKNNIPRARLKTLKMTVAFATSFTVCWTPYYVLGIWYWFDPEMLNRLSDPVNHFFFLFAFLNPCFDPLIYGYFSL

Row | SMILES | Potency [1] | Potency [2] | Potency [3] | outcome [4] | outcome [5] | Potency [6] | Potency [7] | Potency [8] | Potency [9] | Potency [10] | Potency [11] | Potency [12] | Potency [13] | Potency [14] | Potency [15] | Potency [16] | Potency [17] | Potency [18] | Potency [19] | Potency [20]
1 | CN(C)CCCN1c2ccccc2Sc2ccccc21 | inactive | inactive | inactive | inactive | inactive | inactive | inactive | inactive | inactive | inactive | inactive | inactive | 29.8 µM (active) | – | – | – | – | – | – | –
2 | O=C1Nc2cc(Cl)ccc2Oc2ccccc21 | inactive | inactive | inactive | inactive | inactive | inactive | inactive | inactive | inactive | inactive | – | inactive | inactive | inactive | inactive | inactive | – | – | – | –
3 | CC1=C(/C=C/C(C)=C/C=C/C(C)=C\C(=O)O)C(C)(C)CCC1 | inactive | 68.8 µM (active) | inactive | inactive | inactive | inactive | inactive | inactive | inactive | – | inactive | inactive | inactive | – | – | inactive | – | – | – | –
4 | CCCCC(CC)COC(=O)c1ccccc1O (stereo not drawn) | inactive | inactive | inactive | inactive | inactive | inactive | inactive | inactive | – | inactive | inactive | inactive | inactive | inactive | inactive | inactive | inactive | inactive | inactive | –
5 | CCOC(=O)C(O)c1ccccc1 (stereo not drawn) | inactive | inactive | inactive | inactive | inactive | inactive | inactive | inactive | – | inactive | inactive | inactive | – | inactive | inactive | inactive | inactive | inactive | inactive | –
6 | CC(=O)Oc1ccc(C(C)=O)cc1 | inactive | inactive | inactive | inactive | inactive | inactive | inactive | inactive | – | inactive | inactive | – | inactive | inactive | inactive | inactive | inactive | inactive | inactive | inactive
7 | CCCCCCCCOC(C)=O | inactive | inactive | inactive | inactive | inactive | inactive | inactive | inactive | – | inactive | inactive | inactive | inactive | inactive | inactive | inactive | inactive | inactive | inactive | –
8 | CC(C)CC(=O)C1C(=O)c2ccccc2C1=O | inactive | inactive | inactive | inactive | inactive | inactive | inactive | inactive | – | – | inactive | inactive | inactive | inactive | inactive | inactive | inactive | inactive | inactive | inactive
9 | COc1ccc2sc(C(=O)Nc3nnn[nH]3)c(OC(C)C)c2c1 | 27.2 µM (active) | 24.2 µM (active) | inactive | inactive | inactive | inactive | inactive | inactive | – | – | – | – | inactive | inactive | inactive | – | inactive | – | inactive | –
10 | N=C1C=CC(=C(c2ccc(N)cc2)c2ccc(N)cc2)C=C1 | 27.3 µM (active) | 61.1 µM (active) | inactive | inactive | inactive | inactive | inactive | inactive | – | – | – | – | – | inactive | inactive | – | – | 8.4 µM (active) | inactive | –
11 | Nc1ccc(S(=O)(=O)O)c(N)c1 | inactive | inactive | inactive | inactive | inactive | inactive | inactive | inactive | – | inactive | inactive | – | inactive | inactive | inactive | inactive | – | inactive | inactive | –
12 | C=C(C)CCCC | inactive | inactive | inactive | inactive | inactive | inactive | inactive | inactive | – | inactive | inactive | – | inactive | inactive | inactive | inactive | inactive | – | inactive | inactive
13 | COc1cc(C)ccc1C(C)C | inactive | inactive | inactive | inactive | inactive | inactive | inactive | inactive | – | inactive | – | inactive | inactive | inactive | – | inactive | inactive | – | inactive | inactive
14 | COc1cc2c3cc1Oc1cc(ccc1O)C[C@@H]1c4c(cc(OC)c(O)c4Oc4ccc(cc4)C[C@@H]3N(C)CC2)CC[N+]1(C)C | inactive | inactive | inactive | inactive | inactive | inactive | inactive | inactive | – | – | inactive | inactive | inactive | – | – | inactive | inactive | – | – | inactive
